Data on 102 molecules can be found in PubChem BioAssay AID504834 (National Center for Advancing Translational Sciences (NCATS), 2011).

Molecules are shown by their SMILES. In all, about 320,000 compounds went through this assay and about 22,000 (6.9%) were called active. Where a call stands in place of a potency, no number is given. Not shown: some 27% with an inconclusive outcome. For the sample, actives were picked, then their nearest neighbours and some compounds at random. Unmarked numbers belong to inactive results. Calls come from the whole dose curve; as a rule, active = well fitted inhibition curve with a large enough effect; inconclusive = small, poorly fitted or top-dose-only effect, or another doubt; inactive = no such curve, though single readings can be large or run the other way.
Potency is the fitted concentration of half-maximal effect.

This experiment in a line: Primary qHTS for delayed death inhibitors of the malarial parasite plastid, 96 hour incubation. Conditions: P. falciparum luciferase reporter growth; series mostly up to 28.7 µM. Summed up:
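Readout is luminescence from an integrated firefly luciferase in P. falciparum. Red cells, 2% hematocrit and 0.05% parasitemia final, were cultured with compound through two parasite generations (96 hours) at 37 C, 5% CO2.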
In the case of `O=C(COC(=O)c1ccc(O)cc1O)NNC(=O)c1cccs1`, the Potency result is “inactive”.
Same read-out and setting: then `Cn1c(SCC(=O)N/N=C/c2ccc(O)c(O)c2)nc2ccccc21`, with “inactive”.
The same measure, in the same setting: then `CN(CC(=O)Nc1c(Cl)cccc1Cl)C(=O)CNC(=O)C1CCCCC1`, with “inactive”; and `COc1ccc(C2=NS(=O)(=O)N(C)C(C(=O)N3CCCCC3)=C2)cc1`, with “inactive”; and `COc1ccccc1C(=O)N1C(CC(=O)Nc2ccccc2C)C(=O)NC2CCCCC21` (configuration not stated), with “inactive”.
On the same count and under the same terms, then `O=[N+]([O-])c1ccc(Sc2n[nH]c(-c3ccco3)n2)nc1`, with “inactive”; and `COCCNC(=O)c1ccc(N2CCC3(CC2)OCCO3)c([N+](=O)[O-])c1`, with 14.7 µM (active); and `COCCNC(=O)C1CCN(C(=O)C2CC(=O)N(c3ccc(C)cc3)C2)CC1` (configuration not stated), with “inactive”.
For the molecule `Cc1cccc2sc(N(CCCN(C)C)C(=O)CCS(=O)(=O)c3ccccc3)nc12`, the Potency entry was “inactive”.
Still for that read-out and setting: the value for `O=C(CCCN1C(=O)/C(=C\c2ccccc2)SC1=S)Nc1ccccc1O` was “inactive”; that for `O=[N+]([O-])c1ccc2c(c1)C(O)n1nc(-c3ccccc3)nc1S2` (configuration not stated) was “inactive”.
With `COCCCNC(=O)CNC(=O)c1nn(-c2ccc(OC)cc2)c(=O)c2ccccc12`, the Potency entry was “inactive”.
On the same count and under the same terms, the value for `O=C(C1CC(=O)N(C2CCCC2)C1)N1CCN(c2cccc(C(F)(F)F)c2)CC1` (configuration not stated) was “inactive”; that for `Cc1nonc1C(=O)N/N=C/c1ccc(O)cc1` was 0.262 µM (active).
In the case of `Cc1ccc(Cl)c(OCC(=O)N2CCc3ccccc3C2)c1`, the Potency entry was “inactive”.
Consider `CCc1nc2sc(C(=O)O)c(N)c2c2c1CCCC2`, for which the Potency entry was “inactive”.
Same read-out and setting: the value for `CC(NC(=O)C1CCCN(S(=O)(=O)c2ccc(-n3cnnn3)cc2)C1)c1ccc(F)cc1` (configuration not stated) was “inactive”; that for `CCOC(=O)N1CCN(C(=O)COc2ccc3oc4c(c3c2)CCCC4)CC1` was “inactive”; that for `CC(C)c1ccc2c(c1)c(SC(C)(C)C)c(CC(C)(C)C(=O)O)n2Cc1ccc(Cl)cc1` was 7.38 µM (active).
Turning to `O=S(=O)(Nc1ccc2nc(N3CCOCC3)sc2c1)c1ccccc1`, the Potency result was “inactive”.
In the case of `Cc1nn(-c2ccccc2)c(C)c1C(=O)OCC(=O)NC(=O)NC1CCCCC1`, the Potency entry is “inactive”.
Same read-out and setting: then `COc1cc(C(C)=O)ccc1OC(C)C(=O)Nc1ccc(S(=O)(=O)N2CCCC2)cc1` (configuration not stated), with “inactive”; and `CC(C)Nc1nnc(SCC(=O)c2c[nH]c3ccccc23)s1`, with 10.4 µM (active); and `O=C(CNC(=O)[C@@H]1Cc2ccccc2CN1)NC1CCCCC1`, with “inactive”.
For the molecule `O=C(Nc1ccc(S(=O)(=O)Nc2nccs2)cc1)c1cc(=O)[nH]c2ccccc12`, the Potency result was “inactive”.
The same measure, in the same setting: the value for `Cc1nn(-c2ccccc2)c(C)c1NC(=O)CCl` was 3.7 µM (active); that for `Cc1ccc(C(=O)N/C(=C\c2ccco2)C(=O)NC2CCS(=O)(=O)C2)cc1` (configuration not stated) was “inactive”; that for `CCCC1C(=O)N2C(N(C)C)=Nc3ccc(C)cc3N2C1=O` (configuration not stated) was “inactive”.
Regarding `CC(C)(C)C(=O)COC(=O)c1cc(S(=O)(=O)N2CCCCC2)ccc1N1CCOCC1`, the Potency result was “inactive”.
`CCCC(=O)Nc1ncnc2c1ncn2[C@@H]1O[C@@H]2OP(=O)(O)OC[C@H]2[C@H]1OC(=O)CCC`: the Potency result is “inactive”.
With `O=C(CSc1nc(Nc2ccccc2)nc(N2CCOCC2)n1)Nc1cc(Cl)ccc1O`, the Potency was 5.22 µM (active).
The same measure, in the same setting: the value for `O=C(c1cc(COc2ccc(F)c(F)c2)on1)N1CCOCC1` was “inactive”.
On to `Clc1cccc(-c2nc(NCC3CCCO3)c3ccccc3n2)c1` (configuration not stated), for which the activity change, negative = inhibition is 37.3% [at 5.75 µM].
In the case of `O=C(O)CN1c2cccc3cccc(c23)S1(=O)=O`, the Potency result was “inactive”.
Turning to `NS(=O)(=O)c1ccc(CNC(=O)c2cnccn2)cc1`, the Potency result was “inactive”.
Take `CCCC(C)c1nnc(NC(=O)C2CC(=O)N(c3ccc(OCC)cc3)C2)s1` (configuration not stated): the Potency result was “inactive”.
Same read-out and setting: then `Cc1nc2ccc(S(=O)(=O)NC(C(=O)N3CCCCCC3)C(C)C)cc2s1` (configuration not stated), with “inactive”; and `Cc1cc(OCCCC(=O)NCCN2C(=O)S/C(=C\c3cccnc3)C2=O)ccc1Cl`, with 11.7 µM (active).
The same measure, in the same setting: the value for `O=C(NCc1cccnc1)Nc1ccccc1F` was “inactive”; that for `Cc1cccn2c(=O)nc(SCC(=O)NCc3ccccc3Cl)nc12` was “inactive”.
The same measure, in the same setting: the value for `COc1ccc(OCC(=O)Nc2ccc(N3CCC(C)CC3)cc2)cc1` was “inactive”; that for `CCOC(=O)Cn1c(=O)n(Cc2ccc(OC)cc2)c(=O)c2cccnc21` was “inactive”; that for `CCCCCCn1cc(C(=O)O)c(=O)c2cc(F)c(N3CCCCC3)cc21` was “inactive”.
Consider `O=C(O)c1ccc2c(=O)n3c(nc2c1)/C(=C/c1ccc(Cl)c([N+](=O)[O-])c1)CC3`, for which the Potency entry was “inactive”.
On to `Cc1ccccc1CNC(=O)CCC(=O)N1Cc2ccccc2Oc2ncccc21`, for which the Potency is 11.7 µM (active).
Consider `CC(C)CN(C(=O)Cn1c(=O)cnc2ccccc21)C1CCS(=O)(=O)C1` (configuration not stated), for which the Potency entry is “inactive”.
Same read-out and setting: then `COc1cccc(CNS(=O)(=O)c2ccc3c(c2)CC(C)N3C(=O)C2CCC2)c1` (configuration not stated), with “inactive”; and `CC1CCN(S(=O)(=O)c2ccc(S(=O)(=O)NCc3ccco3)cc2)CC1`, with “inactive”; and `CCCCNC(=S)N/N=C1\CCCCc2ccccc21`, with 9.28 µM (active).
Same read-out and setting: then `Cc1cccc(OCC(=O)NC2CC(C)(C)NC(C)(C)C2)c1`, with “inactive”; and `Nc1c(C(=O)Nc2ccc3c(c2)OCCO3)nnn1Cc1ccccc1`, with “inactive”; and `O=C(C1CC(=O)N(C2CCCCC2)C1)N1CCN(c2ccccc2)CC1` (configuration not stated), with “inactive”.
In the case of `CCOc1ccc2c(c1)c(=O)c(S(=O)(=O)c1ccc(C)cc1)cn2CC`, the Potency result is “inactive”.
Turning to `O=C(NCc1cccnc1)c1cc(S(=O)(=O)N2CCOCC2)c(Cl)cc1Cl`, the Potency result was “inactive”.
As to `COc1ccc(CC2(CO)CCN(Cc3cnn(C)c3)CC2)cc1`, the Potency result is “inactive”.
On to `Cc1ccc(C(=O)N/C(=C/c2ccc(-c3cccc([N+](=O)[O-])c3)o2)C(=O)NCCCN(C)C)cc1`, for which the Potency entry was “inactive”.
Still for that read-out and setting: the value for `CCCCCN(C(=O)CCC(=O)OCC(=O)NCc1ccc(OC)cc1)c1c(N)n(CCCC)c(=O)[nH]c1=O` was “inactive”; that for `COC(=O)c1ccc2ccccc2c1OC1OC(CO)C(O)C(O)C1NC(C)=O` (configuration not stated) was 10.4 µM (active).
`Cc1ccc(OCCOc2cccc(/C=N/NC(N)=O)c2)cc1`: the Potency entry was “inactive”.
On the same count and under the same terms, the value for `Cc1cccc(C)c1NC(=O)CSc1ccc([N+](=O)[O-])cn1` was “inactive”; that for `CN(C(=O)COc1ccccc1)c1nnc(-c2ccncc2)s1` was 4.15 µM (active).
On the same count and under the same terms, then `Cc1c(C)n2c(SCC(=O)N3CCCC3)nnc2[nH]c1=O`, with “inactive”; and `COc1ccccc1OCC(=O)Nc1ccccc1C(=O)NC1CC1`, with “inactive”; and `CCc1nn(CC(=O)N2CCN(CC)CC2)c(=O)c2cccn12`, with “inactive”.
The same measure, in the same setting: then `Cn1c2c(c(=O)n(C)c1=O)C1c3ccccc3OCC1C(C)(C)O2` (configuration not stated), with 1.65 µM (active).
Turning to `CCn1cc(C(=O)N2CC(C)CC(C)C2)c(=O)c2cc(S(=O)(=O)N3CCCC3)ccc21` (configuration not stated), the Potency result is “inactive”.
With `Nc1nonc1-n1nnc(C(=O)N/N=C/c2ccc(Cl)cc2)c1-c1ccc2c(c1)OCO2`, the Potency is 0.0657 µM (active).
With `Cc1cc(C)cc(OCC(=O)Nc2ccc(S(=O)(=O)Nc3ccccn3)cc2)c1`, the Potency was 1.65 µM (active).
On the same count and under the same terms, the value for `Cc1cc(OCCN2CCCC2)ccc1C(C)C` was “inactive”.
On the same count and under the same terms, then `O=C(Nc1ccc(N2CCCCC2)cc1)c1cc(S(=O)(=O)N2CCOCC2)ccc1F`, with “inactive”.
For `Cc1ccc(S(=O)(=O)N2CCC(Oc3ccc(-n4cnnn4)cc3)CC2)cc1`, the Potency result was “inactive”.
For the molecule `COC(=O)C1C(=O)NCC1c1ccc(C)cc1` (configuration not stated), the Potency result was “inactive”.
Same read-out and setting: the value for `Cc1nn2c(=O)cc(COC(=O)c3ccc(NC(=O)C(C)(C)C)cc3)nc2s1` was “inactive”.
On to `O=C(c1ccc(OC2CCN(C/C=C/c3ccc(F)cc3)CC2)cc1)N1CCCCC1`, for which the Potency result was “inactive”.
With `Cc1cc(C)nc(N/N=C/c2ccncc2)n1`, the Potency entry is “inactive”.
Regarding `COc1ccc(C(=O)CCC(=O)Nc2ccc(Cl)cc2)cc1`, the Potency entry was “inactive”.
Same read-out and setting: then `NC(=O)C1CCN(c2nc(-c3cccc(F)c3)cs2)CC1`, with “inactive”.
On the same count and under the same terms, the value for `O=C(Nc1ccc(CN2CCOCC2)cc1)c1cc(Cl)ccc1Cl` was “inactive”.
On the same count and under the same terms, the value for `Fc1ccc(-c2ccc(NCCN3CCOCC3)nn2)cc1` was “inactive”; that for `CCOC(=O)N1CCN(S(=O)(=O)c2ccc(OC)cc2)CC1` was “inactive”; that for `COc1ccc(CCNC2=CC(=O)CC(C)(C)C2)cc1` was “inactive”.
As for `CCOC(=O)C1CCCN(C(=O)/C=C/c2ccc(OC)cc2)C1` (configuration not stated), the Potency result was “inactive”.
On the same count and under the same terms, then `CC(=O)c1sc(N)nc1C`, with “inactive”; and `COc1ccccc1CNS(=O)(=O)c1cc2c3c(c1)CCC(=O)N3CCC2`, with “inactive”; and `Cc1ccccc1OCC(=O)NNC(=O)c1cc(S(=O)(=O)N(C)C)ccc1N1CCCC1`, with “inactive”.
Same read-out and setting: the value for `CN(C)S(=O)(=O)c1ccc(N2CCCC2)c(C(=O)Nc2cccc(F)c2)c1` was “inactive”.
`CN(C)S(=O)(=O)c1ccc(N2CCCC2)c(C(=O)Nc2ccc(Br)cc2F)c1`: the Potency was 8.28 µM (active).
Still for that read-out and setting: the value for `CCOC(=O)c1c(C)[nH]c(C(=O)NCCN2CCOCC2)c1C` was “inactive”; that for `O=C(NCCCN1CCOCC1)c1ccc2c(c1)N(Cc1cccc(F)c1)C(=O)c1ccccc1S2` was “inactive”.
Turning to `C=CCn1c(SCc2cc(C(=O)OC)c(C)o2)nnc1-c1ccncc1`, the activity change, negative = inhibition was -0.417% [at 5.75 µM].
`COC(=O)c1sc(N)c(C(=O)OC)c1COC(=O)CNS(=O)(=O)c1ccc(C)cc1`: the Potency result is “inactive”.
For `C=CCn1c(SCc2c(C(=O)OC)sc(N)c2C(=O)OC)nnc1-c1ccc(Cl)cc1`, the Potency was 3.29 µM (active).
Regarding `Cc1nc2cc(NC(=O)Nc3cccc(F)c3)ccc2n1C`, the Potency entry was “inactive”.
Take `COc1ccc(CNC(=O)COC(=O)CCS(=O)(=O)c2ccc(C)cc2)cc1OC`: the Potency entry is “inactive”.
`COc1ccc(NC(=O)N2CCC(Cc3ccccc3)CC2)cc1`: the Potency entry is “inactive”.
Same read-out and setting: then `COc1ccc2c(c1)C(C)=CC(C)(C)N2C(=O)Nc1ccccc1`, with 10.4 µM (active); and `COc1ccc2c(c1)C(C)=CC(C)(C)N2C(=O)CNCc1ccc2c(c1)OCO2`, with “inactive”.
Turning to `CCOC(=O)c1c(S(=O)(=O)Nc2cccc(Cl)c2)c(C)n(C)c1C`, the Potency was 10.4 µM (active).
As for `CCOC(=O)c1c(S(=O)(=O)NCC(=O)Nc2ccc(C)cc2)c(C)n(C)c1C`, the Potency entry is “inactive”.
As to `CCOC(=O)c1c(C)n(C)c2ccc(OC)c(NS(=O)(=O)CC)c12`, the Potency result is “inactive”.
Consider `CCN(CC)CCCNC(=O)COc1ccc2oc3c(c2c1)CCCC3`, for which the Potency entry was “inactive”.
The same measure, in the same setting: the value for `CCCS(=O)(=O)N1CCN=C1SCc1cccc(F)c1` was “inactive”.
